Laboratory results published in PubChem BioAssay.
Where “and” joins values, the source holds several entries; their conditions need not be identical. Identical values can stand only once. Inconclusive results are not listed. Calls of active or inactive are those of the source.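 The calls were made as follows, unless noted: active = normalized viability below 100% at a tested concentration; inactive = the rest.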

Assays:
[1] = growth inhibition of DIPG glioma cells, dose response, cell-based, SU-DIPG-XVII, MIPE5.0, CellTiter-Glo, qHTS (AID 1347060; cut-off not given, nearly all actives have AC50 up to about 26 µM;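 as to AC50: cells exposed to compound for 48 hours before viability readout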); settings: SU-DIPG-XVII viability, CellTiter-Glo ATP luminescence
[2] = growth inhibition of DIPG glioma cells, dose response, cell-based, SU-DIPG-XIII, MIPE4.0, CellTiter-Glo, qHTS (AID 1347061; cut-off not given, nearly all actives have AC50 up to about 37 µM;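 also: cells exposed to compound for 48 hours before readout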); settings: SU-DIPG-XIII viability, CellTiter-Glo ATP luminescence
[3] = growth inhibition of DIPG glioma cells, dose response, cell-based, JHH-DIPG-1, MIPE4.0, CellTiter-Glo, qHTS (AID 1347062; cut-off not given, nearly all actives have AC50 up to about 27 µM); settings: JHH-DIPG-1 viability, CellTiter-Glo ATP luminescence
[4] = growth inhibition of DIPG glioma cells, dose response, cell-based, SU-DIPG-IV, MIPE4.0, CellTiter-Glo, qHTS (AID 1347063; cut-off not given, nearly all actives have AC50 up to about 30 µM;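 also: compound exposure lasted 48 hours before the viability readout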); settings: SU-DIPG-IV viability, CellTiter-Glo ATP luminescence
[5] = viability loss in pontine glioma line – cell-based, SU-DIPG-XXV, MIPE5.0, CellTiter-Glo, qHTS, dose response (AID 1347065; cut-off not given, nearly all actives have AC50 up to about 26 µM;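 also: cells exposed to compound for 48 hours before ATP readout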); settings: CellTiter-Glo ATP luminescence
[6] = SU-DIPG-VI glioma cell viability, MIPE4.0 library, CellTiter-Glo luminescence, qHTS (AID 1347066; cut-off not given, nearly all actives have AC50 up to about 30 µM;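 also: cells exposed to compound for 48 hours before readout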); settings: CellTiter-Glo ATP luminescence
[7] = JHH-DIPG-1 glioma cell viability, MIPE5.0 library, CellTiter-Glo luminescence, qHTS (AID 1347067; cut-off not given, nearly all actives have AC50 up to about 26 µM;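 also: cells exposed to compound for 48 hours before readout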); settings: JHH-DIPG-1 glioma viability, CellTiter-Glo ATP luminescence
[8] = SU-DIPG-XXV glioma cell viability, MIPE5.0 library, qHTS (AID 1347068; cut-off not given, nearly all actives have IC50 up to about 30 µM)
[9] = sensitizers of A549 cells to miR-34 induction, primary screen, imaging, A549 dox-inducible miR-34, nuclei and caspase counts (AID 1347080;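 active = compounds whose cell count with miR-34 switched on is under 0.7 times the count with it off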); settings: A549 miR-34 inducible, Hoechst nuclei count, 48 h
[10] = survival rescue of mitochondrial mutant cells in low glucose, primary screen, MELAS cybrids, Rieske KO mouse fibroblasts, CellTiter-Glo (AID 1508586;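 active = mean z-score across replicates of 1.96 or higher in either the MELAS or the Rieske mutant cell line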;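 also: z relative to plate mean and SD of compound and empty wells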)
[11] = growth inhibition of DIPG glioma cells, dose response, cell-based, SU-DIPG-XIII, MIPE5.0, CellTiter-Glo, qHTS (AID 1347064; cut-off not given, nearly all actives have AC50 up to about 23 µM); settings: SU-DIPG-XIII viability, CellTiter-Glo ATP luminescence
[12] = modifiers of HSF1 nuclear foci, imaging, Selleck Cancer Library (AID 1347162; in the data active = plate-normalised HSF1 focus index below about 0.46); settings: human cells, at 10 µM; SSMD: measured here: HSF1 foci SSMD mean; cell count: measured here: cell number; plate-normalised HSF1 focus index: stronger effect = lower value
[13] = ovarian cancer cell viability with rucaparib, profiling panel, oncology-focused library, rucaparib conditional (AID 1508598); settings: patient-derived ovarian cancer cells, CellTiter-Glo viability, 144 h, stronger effect = lower value
[14] = stronger effect = lower value, cell number ratio, induced over uninduced
[15] = measured here: relative caspase fold change +Dox/-Dox
[16] = measured here: total cells with miR-34 induction, stronger effect = lower value
[17] = measured here: total cells without miR-34 induction
[18] = MELAS cybrid survival, CellTiter-Glo 48 h, stronger effect = higher value
[19] = Rieske KO mouse fibroblast survival, CellTiter-Glo 72 h

NC(=O)c1cccc(-c2cccc(OC(=O)NC3CCCCC3)c2)c1
inactive: outcome [1] | outcome [2] | outcome [3] | outcome [4] | outcome [5] | outcome [6] | outcome [7] | outcome [8] | fold change [9, 14] 1.39 and 0.902 | z-score [10, 18] -0.288
1.45 and 0.843: fold change [9, 15]
4040 and 9560: cell count [9, 17]
-0.11: z-score [10, 19]
5620 and 8620: cell count [9, 16]

O=C(CN1C(=O)C2(CCCC2)NC[C@H]1c1cc(F)cc(F)c1)Nc1ccc2c(c1)C[C@@]1(C2)C(=O)Nc2ncccc21
inactive: outcome [1] | outcome [2] | outcome [3] | outcome [4] | outcome [5] | outcome [6] | outcome [7] | outcome [8]

Cc1cc2c(cc1C1(c3ccc(C(=O)O)cn3)CC1)C(C)(C)CCC2(C)C
7020: cell count [12]
2.63: SSMD [12]
inactive: outcome [1] | outcome [2] | outcome [3] | outcome [4] | outcome [11] | outcome [8] | plate-normalised HSF1 focus index [12] 1.16

C=C(c1ccc(C(=O)O)cc1)c1cc2c(cc1C)C(C)(C)CCC2(C)C
6410 and 6330: cell count [9, 16]
active: AC50 [1] 23.5 µM | AC50 [5] 0.118 µM | viability ([13]; at 0.000305 µM, OCI-P5x cells, with rucaparib 20 µM, 100% = cells with rucaparib alone) 90.9% | viability ([13]; at 0.00122 µM, OCI-P5x cells, with rucaparib 20 µM, 100% = cells with rucaparib alone) 96% | viability ([13]; at 1.25 µM, OCI-C5x cells, with rucaparib 10 µM, 100% = cells with rucaparib alone) 98%
0.712 and -0.251: z-score [10, 19]
inactive: outcome [2] | outcome [3] | outcome [4] | outcome [6] | outcome [8] | fold change [9, 14] 0.951 and 0.85 | z-score [10, 18] 0.149 and 0.79 | viability ([13]; at 0.000305 µM, OCI-C5x cells, with rucaparib 10 µM, 100% = cells with rucaparib alone) 115% | viability ([13]; at 0.000305 µM, OCI-C5x cells, without rucaparib) 109% | viability ([13]; at 0.000305 µM, OCI-P5x cells, without rucaparib) 106% | viability ([13]; at 0.00122 µM, OCI-C5x cells, with rucaparib 10 µM, 100% = cells with rucaparib alone) 116% | viability ([13]; at 0.00122 µM, OCI-C5x cells, without rucaparib) 109% | viability ([13]; at 0.00122 µM, OCI-P5x cells, without rucaparib) 111% | viability ([13]; at 0.00488 µM, OCI-C5x cells, with rucaparib 10 µM, 100% = cells with rucaparib alone) 112% | viability ([13]; at 0.00488 µM, OCI-C5x cells, without rucaparib) 120% | viability ([13]; at 0.00488 µM, OCI-P5x cells, with rucaparib 20 µM, 100% = cells with rucaparib alone) 108% | viability ([13]; at 0.00488 µM, OCI-P5x cells, without rucaparib) 120% | viability ([13]; at 0.0195 µM, OCI-C5x cells, with rucaparib 10 µM, 100% = cells with rucaparib alone) 108% | viability ([13]; at 0.0195 µM, OCI-C5x cells, without rucaparib) 119% | viability ([13]; at 0.0195 µM, OCI-P5x cells, with rucaparib 20 µM, 100% = cells with rucaparib alone) 113% | viability ([13]; at 0.0195 µM, OCI-P5x cells, without rucaparib) 124% | viability ([13]; at 0.0781 µM, OCI-C5x cells, with rucaparib 10 µM, 100% = cells with rucaparib alone) 106% | viability ([13]; at 0.0781 µM, OCI-C5x cells, without rucaparib) 106% | viability ([13]; at 0.0781 µM, OCI-P5x cells, with rucaparib 20 µM, 100% = cells with rucaparib alone) 112% | viability ([13]; at 0.0781 µM, OCI-P5x cells, without rucaparib) 125% | viability ([13]; at 0.313 µM, OCI-C5x cells, with rucaparib 10 µM, 100% = cells with rucaparib alone) 103% | viability ([13]; at 0.313 µM, OCI-C5x cells, without rucaparib) 122% | viability ([13]; at 0.313 µM, OCI-P5x cells, with rucaparib 20 µM, 100% = cells with rucaparib alone) 115% | viability ([13]; at 0.313 µM, OCI-P5x cells, without rucaparib) 130% | viability ([13]; at 1.25 µM, OCI-C5x cells, without rucaparib) 122% | viability ([13]; at 1.25 µM, OCI-P5x cells, with rucaparib 20 µM, 100% = cells with rucaparib alone) 117% | viability ([13]; at 1.25 µM, OCI-P5x cells, without rucaparib) 126% | viability ([13]; at 5 µM, OCI-C5x cells, with rucaparib 10 µM, 100% = cells with rucaparib alone) 101% | viability ([13]; at 5 µM, OCI-C5x cells, without rucaparib) 128% | viability ([13]; at 5 µM, OCI-P5x cells, with rucaparib 20 µM, 100% = cells with rucaparib alone) 116% | viability ([13]; at 5 µM, OCI-P5x cells, without rucaparib) 125%
6740 and 7440: cell count [9, 17]
1.39 and 1.44: fold change [9, 15]
